# Measurements: the supplement of paper PMC7156485
# Where “and” joins values, the source holds several entries; their conditions need not be identical. Equal entries are not always repeated. ± gives the standard deviation of the averaged measurements.
# What was measured:
# Details in all cases: concentration: 10 µM; 24 h
# HCC1569 [1] = test: cell number relative to DMSO (% of DMSO); higher = more cells (less growth inhibition / toxicity)
# Summary of the method: (§1)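 After 24 h at 37 °C with compounds at 10 µM, in triplicate, HCC1569 and TDF cells were fixed with 3.7% formaldehyde. Immunostaining used a rabbit anti-H1.0 antibody and an AlexaFluor 647 secondary, with DAPI, and six fields per well were imaged at ×10. H1.0 nuclear intensity or cell number is presented as percent of the plate control, from the median of replicates, with HCC1569 values smoothed for positional effects.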
# TDF [2] = test: as above
# Summary of the method: as §1
# TDF [3] = test: H1.0 immunofluorescence intensity relative to DMSO (% of DMSO); higher = stronger H1.0 induction, active = 120 or more
# Summary of the method: as §1
# HCC1569 [4] = test: H1.0 immunofluorescence intensity relative to DMSO (% of DMSO); higher = stronger H1.0 induction, active = 140 or more
# Summary of the method: as §1
# 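Throughout, for H1.0 immunofluorescence intensity relative to DMSO: TDF is a line of transformed human dermal fibroblasts of mesenchymal origin.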
# 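Throughout, for cell number relative to DMSO: TDF denotes transformed human dermal fibroblasts of mesenchymal origin.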
SMILES,cell number (HCC1569 [1]),cell number (TDF [2]),H1.0 immunofluorescence intensity (TDF [3]),H1.0 immunofluorescence intensity (HCC1569 [4])
COc1ccc(C=CC(=O)Nc2ccccc2C(=O)O)cc1OC [Tranilast],99.2 ± 2.1,103 ± 4.7,92.9 (inactive),102 (inactive)
C=C1NC(=O)C2=C(CCSC2)N1,102,99.5,95.5 (inactive),92.2 (inactive)
O=C(NCCCNc1nc(Nc2cccc(NC(=O)N3CCCC3)c2)ncc1I)c1cccs1,62,42.3,114 (inactive),134 (inactive)
CN(C(Cc1ccc(OS(=O)(=O)c2cccc3cnccc23)cc1)C(=O)N1CCN(c2ccccc2)CC1)S(=O)(=O)c1cccc2cnccc12 (stereo not drawn),75.2 ± 17,95.6 ± 12,113 (inactive),127 (inactive)
CC(=O)OC1C(=O)C2(C)C(O)CC3OCC3(OC(C)=O)C2C(OC(=O)c2ccccc2)C2(O)CC(OC(=O)C(O)C(NC(=O)c3ccccc3)c3ccccc3)C(C)=C1C2(C)C (stereo not drawn) [Taxol],60.2 ± 4.1,10.1 ± 1.7,174 (active),132 (inactive)
Brc1c(NC2=NCCN2)ccc2nccnc12,103,102,90.2 (inactive),96.8 (inactive)
CC(NC(=O)CCc1nc(=O)c2ccccc2[nH]1)c1ccccc1 (stereo not drawn),103,111,93.7 (inactive),105 (inactive)
Cl.NCCNC(=O)c1ncsc1-c1cccc(F)c1 [Ro 41-1049 hydrochloride],97.5,90.9,97.4 (inactive),104 (inactive)
COc1ccc2c(OC)c3ccoc3nc2c1OC [Skimmianine],100,98.2,99.1 (inactive),96.2 (inactive)
CCOc1cc(N2CCC(O)CC2)ccc1Nc1ncc2c(n1)N(C)c1ccccc1C(=O)N2C,85.6,72.2,117 (inactive),169 (active)
"O=C1C(SCCO)=C(SCCO)C(=O)c2ccccc21 [2,3-bis[(2-hydroxyethyl)sulfanyl]naphthoquinone]",36.5,84.6,103 (inactive),446 (active)
Cl.NC12CC3CC(CC(C3)C1)C2 [Amantadine hydrochloride],107,109,104 (inactive),98.4 (inactive)
"CCCCCCCCCCCCCCC[C@@H](O)[C@@H](N)CO [(2S,3R)-2-amino-1,3-octadecanediol]",97.2,39.4,120 (active),96.2 (inactive)
"CCCCCCCCC=CCCCCCCCC(=O)OCC(CO)OC(=O)CCCCCCCC=CCCCCCCCC (stereo not drawn) [1,2-Dioleoyl-glycerol (18:1)]",100,104,95.2 (inactive),101 (inactive)
Br.C=CCN1CCc2c(cc(O)c(O)c2Cl)C(c2ccccc2)C1 (racemic),94.1,79.4,96.2 (inactive),107 (inactive)
CC1(C)C(C(=O)O)N2C(=O)CC2S1(=O)=O (stereo not drawn) [Sulbactam],–,–,95.9 (inactive),108 (inactive)
CCN(CC)CCCC(C)Nc1c2ccc(Cl)cc2nc2ccc(OC)cc12.Cl.Cl (stereo not drawn) [Quinacrine dihydrochloride],67.6,4.99,–,133 (inactive)
CCCCCCCCCCCCCCCCCCOCC(COP(=O)([O-])OCC[N+](C)(C)C)OC (stereo not drawn),51.3 and 99.9,–,225 (active) and 85.1 (inactive),162 (active) and 103 (inactive)
C[n+]1cc2c3c(ccc2c2ccc4cc5c(cc4c21)OCO5)OCO3.[Cl-] [Sanguinarine chloride],15.1,0.53,–,178 (active)
COS(=O)(=O)[O-].C[n+]1c2ccccc2nc2ccccc21 [5-methylphenazin-5-ium methyl sulfate],28.1,4.9,–,688 (active)
COc1ccc(CCN(C)CCCC(C#N)(c2ccc(OC)c(OC)c2)C(C)C)cc1OC.Cl (racemic),–,–,99.2 (inactive),95.5 (inactive)
Nc1ncnc2c1nc(N)n2[C@@H]1O[C@H](CO)[C@@H](O)[C@H]1O,25.5,2.02,–,76.3 (inactive)
CCCCCCCCC=CCCCCCCCCC(=O)O [10(E)-Nonadecenoic acid],96.1,98.8,97.4 (inactive),101 (inactive)
